Measurements from PubChem BioAssay (NCATS).
Results filed as inconclusive are left out. Calls of active or inactive are those of the source. Unless noted, calls come from the whole dose curve; as a rule, active = well fitted curve in either direction with a large enough effect (not every such curve was filed as active); inconclusive = small, poorly fitted or top-dose-only effect, or another doubt; inactive = flat fitted curve, though single readings scatter.

Columns and labels:
[1] = target: Lysosomal acid glucosylceramidase (Homo sapiens) (UniProt P04062); experiment: Glucocerebrosidase-p2 (AID 348; in the data active = potency below about 10 µM; note: potency is the fitted concentration of half-maximal effect); details: purified GBA, blue fluorogenic substrate, 40 min
Sequence of Lysosomal acid glucosylceramidase (Homo sapiens) (P04062 whole entry, looked up): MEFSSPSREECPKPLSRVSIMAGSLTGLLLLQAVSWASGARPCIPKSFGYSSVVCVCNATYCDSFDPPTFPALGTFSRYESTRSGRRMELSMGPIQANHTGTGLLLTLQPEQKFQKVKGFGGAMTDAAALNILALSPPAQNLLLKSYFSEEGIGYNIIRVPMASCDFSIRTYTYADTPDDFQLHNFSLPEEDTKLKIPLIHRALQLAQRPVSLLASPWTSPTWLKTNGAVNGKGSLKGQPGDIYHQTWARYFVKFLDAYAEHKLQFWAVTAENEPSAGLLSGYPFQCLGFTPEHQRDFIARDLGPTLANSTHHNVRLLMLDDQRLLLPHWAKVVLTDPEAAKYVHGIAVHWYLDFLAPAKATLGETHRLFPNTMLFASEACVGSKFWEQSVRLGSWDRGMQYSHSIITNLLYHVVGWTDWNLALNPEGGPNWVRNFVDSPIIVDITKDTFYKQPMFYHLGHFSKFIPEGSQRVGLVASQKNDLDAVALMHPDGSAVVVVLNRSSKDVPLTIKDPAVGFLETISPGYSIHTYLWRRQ
How it was run: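 Compounds titrated from 0.6 nM upwards against 0.2 nM enzyme in pH 5.9 citric acid/KH2PO4, taurocholate, tween-20; blue fluorogenic substrate 80 uM, 40 min room temperature, stopped and read Ex 365/Em 440 for AC50.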

[2] = AP1 Signaling Pathway (AID 357); details: ME-180 AP-1-bla reporter, EGF-induced, beta-lactamase ratio, 5 h; at 7.69 µM (top of the series) unless noted; note: % is set by controls: 0 for no effect and ±100 for the full control effect
How it was run: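 In this screen, ME-180 cells in Opti-MEM with 0.5% dialyzed FBS received EC50 EGF and compound titrations for 5 h. AP-1 reporter beta-lactamase was detected via CCF4 ratio, giving AC50 for positive and negative modulators.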

[3] = target: Cytochrome P450 1A2 (Homo sapiens) (UniProt P05177); experiment: p450-cyp1a2 (AID 410; calls by dose curve; note: potency is the fitted concentration of half-maximal effect); details: recombinant CYP1A2, luciferin-ME demethylation, luminescence; series mostly up to 57 µM
Sequence of Cytochrome P450 1A2 (Homo sapiens) (P05177 whole entry, looked up): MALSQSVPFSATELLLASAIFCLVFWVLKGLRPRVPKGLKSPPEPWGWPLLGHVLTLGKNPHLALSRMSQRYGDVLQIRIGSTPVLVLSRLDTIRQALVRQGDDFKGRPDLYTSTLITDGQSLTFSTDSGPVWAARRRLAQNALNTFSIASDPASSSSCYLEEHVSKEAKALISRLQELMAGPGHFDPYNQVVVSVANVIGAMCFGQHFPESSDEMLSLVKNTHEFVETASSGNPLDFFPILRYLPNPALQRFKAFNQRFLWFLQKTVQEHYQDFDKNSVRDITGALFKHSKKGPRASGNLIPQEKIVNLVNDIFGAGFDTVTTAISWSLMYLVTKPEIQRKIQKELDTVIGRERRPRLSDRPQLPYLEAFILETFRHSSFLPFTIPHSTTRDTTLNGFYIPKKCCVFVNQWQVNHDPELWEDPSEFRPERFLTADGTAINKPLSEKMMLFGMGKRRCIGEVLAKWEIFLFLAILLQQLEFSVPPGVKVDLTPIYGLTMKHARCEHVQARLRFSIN
How it was run: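 Human CYP1A2 (20nM) demethylated Luciferin-ME at its Km (100uM) in 100mM KPO4. After 10 min compound preincubation, NADPH regeneration ran the reaction 60 min at room temperature. Luciferin was read by luminescence, normalized to 57 uM furafylline.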

[4] = NFAT Signaling Pathway (AID 444); details: Jurkat NFAT-bla M1, carbachol, beta-lactamase ratio, 5 h; at 7.69 µM (top of the series) unless noted;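 note: carbachol stimulus at about its EC50 of 1 µM final; % is set by controls: 0 for no effect and ±100 for the full control effect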
How it was run: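 Jurkat cells carrying an NFAT-driven β-lactamase reporter and co-transfected muscarinic M1 receptor were treated with compound plus carbachol (1 uM final, an EC50 level) for 5 h at 37 °C. CCF4 loading followed for 1 h at RT; 460/530 nm ratio gave %activity.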

[5] = Stat Signaling Pathway (AID 446); details: ME-180 SIE beta-lactamase reporter, IL-6 stimulated, 5 h; at 7.69 µM (top of the series) unless noted;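 note: ME-180 cervical cancer cells given 40 pM IL-6 alongside compound; SIE-controlled beta-lactamase reporter measured as 460/530 nm FRET emission ratio; % is set by controls: 0 for no effect and ±100 for the full control effect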
How it was run: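 ME-180 SIE-bla cells; overnight plating; cpd + IL-6 40 pM, 5 h, 37 C; LiveBLAzer 2.5 h RT; 460/530 nm emission ratio. Normalized to 300 pM IL-6 and 125 nM JAK inhibitor controls.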

[6] = target: Glucocorticoid receptor (Homo sapiens) (UniProt P04150); experiment: GR-GFP Redistribution (AID 450;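 active = compounds whose dose series gives a full or clear partial fitted curve of increased nuclear translocation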; note: potency is the fitted concentration of half-maximal effect); details: U2OS GR-GFP nuclear translocation, laser cytometry, 2 h
Sequence of Glucocorticoid receptor (Homo sapiens) (P04150 whole entry, looked up, the tested form may be a part): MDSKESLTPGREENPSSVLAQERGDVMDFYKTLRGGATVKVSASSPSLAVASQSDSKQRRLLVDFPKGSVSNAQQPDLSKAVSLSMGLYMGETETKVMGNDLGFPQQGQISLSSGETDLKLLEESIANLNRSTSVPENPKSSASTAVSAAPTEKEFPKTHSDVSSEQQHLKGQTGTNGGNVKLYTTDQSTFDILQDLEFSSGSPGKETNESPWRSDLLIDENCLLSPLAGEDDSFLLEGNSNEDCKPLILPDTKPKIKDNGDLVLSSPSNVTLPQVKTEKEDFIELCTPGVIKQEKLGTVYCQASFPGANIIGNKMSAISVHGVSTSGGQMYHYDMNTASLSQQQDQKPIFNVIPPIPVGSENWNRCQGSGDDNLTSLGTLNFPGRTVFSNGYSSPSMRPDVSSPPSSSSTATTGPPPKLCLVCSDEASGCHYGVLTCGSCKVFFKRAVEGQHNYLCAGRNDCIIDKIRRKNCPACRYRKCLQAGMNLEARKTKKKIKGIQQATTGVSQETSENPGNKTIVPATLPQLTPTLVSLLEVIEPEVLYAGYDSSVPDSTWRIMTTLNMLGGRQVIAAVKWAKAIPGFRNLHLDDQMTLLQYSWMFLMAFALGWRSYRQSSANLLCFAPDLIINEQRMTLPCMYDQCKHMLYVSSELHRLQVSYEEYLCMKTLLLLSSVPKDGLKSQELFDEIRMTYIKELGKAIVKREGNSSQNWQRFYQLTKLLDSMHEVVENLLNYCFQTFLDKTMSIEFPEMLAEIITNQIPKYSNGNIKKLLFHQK

[7] = target: Glucocorticoid receptor (Homo sapiens) (UniProt P04150); experiment: GR-EFC Redistribution (AID 451; calls by dose curve; note: potency is the fitted concentration of half-maximal effect); details: CHO-K1 GR-EFC translocation, beta-gal luminescence, 2 h
How it was run: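 CHO-K1 cells stably expressing nuclear-localized β-gal enzyme acceptor and GR fused C-terminally to the enzyme donor fragment; ligand-driven nuclear translocation restores β-gal by complementation. Compounds titrated up to 46 uM final, 2 h at 37 °C; luminescence read.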

[8] = target: Mitogen-activated protein kinase 10 (Mus musculus) (UniProt Q61831); experiment: JNK3 AlphaScreen Assay (AID 530); details: JNK3 lysate, c-Jun phosphorylation; series mostly up to 57.1 µM;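 note: kinase came from lysate of stimulated human HepG2 cells; signal reports phosphorylation of biotinylated GST-cJun 1-79 at Ser73 with 10 µM ATP; % is set by controls: 0 for no effect and ±100 for the full control effect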
How it was run: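 JNK3 came from HepG2 lysates pre-activated with IL-1beta and TNF-alpha and phosphorylated biotinylated GST-cJun (1-79) at 10 uM ATP, pH 7.6, room temperature. Compounds were titrated. AlphaScreen signal used anti-phospho-cJun (Ser73) antibody.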

[9] = target: Cytochrome P450 2C9 (Homo sapiens) (UniProt P11712); experiment: qHTS Assay for Inhibitors and Substrates of Cytochrome P450 2C9 (AID 883; active = well fitted curve in the direction sought with a large enough effect; an effect the other way counts as inactive or inconclusive; note: potency is the fitted concentration of half-maximal effect; nearly all actives have a fitted effect of over 60% in size); details: recombinant CYP2C9, luciferin-H luminescence, 60 min; series mostly up to 57.1 µM
Sequence of Cytochrome P450 2C9 (Homo sapiens) (P11712 whole entry, looked up): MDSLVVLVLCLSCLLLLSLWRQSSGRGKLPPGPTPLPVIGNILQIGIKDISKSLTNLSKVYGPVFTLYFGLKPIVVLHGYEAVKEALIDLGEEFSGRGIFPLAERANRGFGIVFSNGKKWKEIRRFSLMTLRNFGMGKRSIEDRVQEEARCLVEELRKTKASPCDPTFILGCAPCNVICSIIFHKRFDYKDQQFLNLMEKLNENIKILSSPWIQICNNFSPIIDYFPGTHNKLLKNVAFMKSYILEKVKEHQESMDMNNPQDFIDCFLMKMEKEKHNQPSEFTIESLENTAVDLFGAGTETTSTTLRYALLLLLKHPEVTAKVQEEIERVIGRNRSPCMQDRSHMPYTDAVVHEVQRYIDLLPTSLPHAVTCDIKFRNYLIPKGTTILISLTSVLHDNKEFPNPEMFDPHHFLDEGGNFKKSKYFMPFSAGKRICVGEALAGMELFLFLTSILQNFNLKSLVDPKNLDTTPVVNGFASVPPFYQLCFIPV
How it was run: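 Human CYP2C9 (10nM) hydroxylated Luciferin-H (100uM, at its KM) to luciferin in 25mM KPO4. Compound was preincubated 10 min at 37C, then NADPH regeneration started a 60 min reaction at 37C. Luminescence was read after detection reagent, normalized to 57uM sulphaphenazole.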

[10] = target: Cytochrome P450 2C19 (Homo sapiens) (UniProt P33261); experiment: qHTS Assay for Inhibitors and Substrates of Cytochrome P450 2C19 (AID 899; active = well fitted curve in the direction sought with a large enough effect; an effect the other way counts as inactive or inconclusive; note: potency is the fitted concentration of half-maximal effect; nearly all actives have a fitted effect of over 60% in size); details: recombinant CYP2C19, luciferin-H EGE luminescence; series mostly up to 57.1 µM
Sequence of Cytochrome P450 2C19 (Homo sapiens) (P33261 whole entry, looked up): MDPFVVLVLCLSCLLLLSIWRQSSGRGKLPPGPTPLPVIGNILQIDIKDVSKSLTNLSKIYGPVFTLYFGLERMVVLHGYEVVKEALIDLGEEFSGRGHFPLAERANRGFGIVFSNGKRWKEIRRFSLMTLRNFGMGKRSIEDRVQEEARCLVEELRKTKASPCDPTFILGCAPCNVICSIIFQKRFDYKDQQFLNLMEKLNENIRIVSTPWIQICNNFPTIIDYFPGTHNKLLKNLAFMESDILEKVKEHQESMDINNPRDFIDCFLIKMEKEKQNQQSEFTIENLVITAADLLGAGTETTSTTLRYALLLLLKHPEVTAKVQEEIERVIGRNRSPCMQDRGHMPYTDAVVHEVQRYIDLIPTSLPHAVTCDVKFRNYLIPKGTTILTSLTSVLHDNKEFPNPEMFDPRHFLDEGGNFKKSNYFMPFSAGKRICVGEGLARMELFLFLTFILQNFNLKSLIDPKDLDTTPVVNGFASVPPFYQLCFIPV
How it was run: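 Human CYP2C19 (5nM) with Luciferin-H EGE at 10uM (its KM) in 50mM KPO4 was preincubated with compound for 10 min at 37C. NADPH regeneration started a 60 min 37C reaction. Luciferin was read by luminescence, normalized to 57uM ketoconazole.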

[11] = Confirmation and Secondary Assay for Modulators of Hemoglobin Beta Chain Splicing at IVS2 654 locus (AID 910; active = well fitted curve in the direction sought with a large enough effect; an effect the other way counts as inactive or inconclusive;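 note: per-well total GFP intensity by laser scanning cytometry after 2-day treatment; % of control where 0% means no effect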); details: HeLa EGFP-654 splicing reporter, GFP fluorescence, 48 h; series mostly up to 38.3 µM
How it was run: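 HeLa cells stably carrying EGFP interrupted by mutant beta-globin IVS2-654 intron (CMV-driven) were treated with compound for 2 days at 37C; corrected splicing was scored as total peak GFP intensity per well (488 nm excitation, 500-520 nm emission).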

[12] = Confirmation and Secondary Assay for Modulators of Hemoglobin Beta Chain Splicing at IVS2 705 locus (AID 930; active = well fitted curve in the direction sought with a large enough effect; an effect the other way counts as inactive or inconclusive;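 note: HeLa cells stably expressing the EGFP-705 splicing reporter; GFP fluorescence per well restored by corrected splicing of the IVS2-705 intron in EGFP; % of control where 0% means no effect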); details: HeLa EGFP-705 splicing reporter, GFP fluorescence, 48 h; series mostly up to 38.3 µM
How it was run: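 Splice-correction reporter: EGFP cDNA split by beta-globin intron 2 bearing the 705 mutation, stably in HeLa. Compound incubation 2 days, 37C; fluorescent objects 5-250 µm summed per well.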

[13] = qHTS Assay for Lipid Storage Modulators (AID 1519; calls by dose curve); details: Drosophila S3 cells, BODIPY lipid droplet/cell ratio, laser cytometry, cells loaded with oleic acid; for activity change, negative = inhibition: at 57.5 µM (top of the series)
How it was run: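 Cells seeded at 5,000 per well were treated with compounds over a concentration series and loaded with oleic acid (400 uM, as added). Lipid droplet fluorescence (488 nm excitation, 500-530 nm channel) was read by laser-scanning cytometry and normalized to 20 uM Triacsin C.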

[14] = target: Ubiquitin carboxyl-terminal hydrolase 1 (Homo sapiens) (UniProt O94782); experiment: Inhibitors of USP1/UAF1: Pilot qHTS (AID 504865; active = well fitted curve in the direction sought with a large enough effect; an effect the other way counts as inactive or inconclusive;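 note: rhodamine fluorescence freed from ubiquitin-rhodamine substrate followed over time; top concentration of the series differs between compounds; % is set by controls: 0 for no effect and ±100 for the full control effect; nearly all actives have a fitted effect of over 35% in size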); details: purified USP1/UAF1, Ub-rhodamine cleavage fluorescence; series mostly up to 54.9 µM
Sequence of Ubiquitin carboxyl-terminal hydrolase 1 (Homo sapiens) (O94782 whole entry, looked up): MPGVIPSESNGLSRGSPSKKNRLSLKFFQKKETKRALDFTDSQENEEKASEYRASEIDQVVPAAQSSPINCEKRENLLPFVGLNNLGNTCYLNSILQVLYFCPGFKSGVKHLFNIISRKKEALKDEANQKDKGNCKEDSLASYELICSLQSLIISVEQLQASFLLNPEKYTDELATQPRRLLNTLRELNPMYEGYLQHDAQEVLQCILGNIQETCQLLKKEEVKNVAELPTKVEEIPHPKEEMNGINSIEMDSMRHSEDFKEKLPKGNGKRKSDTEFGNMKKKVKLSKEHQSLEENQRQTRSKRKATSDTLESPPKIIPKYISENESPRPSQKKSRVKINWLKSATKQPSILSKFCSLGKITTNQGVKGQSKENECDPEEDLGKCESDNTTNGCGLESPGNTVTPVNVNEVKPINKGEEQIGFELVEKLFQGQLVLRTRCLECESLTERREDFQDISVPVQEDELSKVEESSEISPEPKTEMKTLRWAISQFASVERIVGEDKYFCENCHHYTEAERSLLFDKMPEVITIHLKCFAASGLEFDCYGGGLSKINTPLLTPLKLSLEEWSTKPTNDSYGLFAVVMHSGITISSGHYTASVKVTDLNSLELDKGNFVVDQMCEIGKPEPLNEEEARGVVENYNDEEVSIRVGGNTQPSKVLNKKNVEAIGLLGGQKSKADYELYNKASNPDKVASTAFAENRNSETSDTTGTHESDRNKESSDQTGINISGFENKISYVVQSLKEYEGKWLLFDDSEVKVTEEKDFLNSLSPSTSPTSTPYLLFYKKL
How it was run: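 Enzyme-free wells gave the negative control, while test wells held 1nM USP1/UAF1 preincubated with compound for 15 min at room temperature. Ub-Rho at 150nM final started the reaction, and fluorescence at 480/540 nm was recorded kinetically.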

[15] = Primary qHTS for small molecule stabilizers of the endoplasmic reticulum resident proteome: Secreted ER Calcium Modulated Protein (SERCaMP) assay (AID 1508630; active = well fitted curve in the direction sought with a large enough effect; an effect the other way counts as inactive or inconclusive; note: % is set by controls: 0 for no effect and ±100 for the full control effect); details: SH-SY5Y GLuc-SERCaMP (Gaussia luciferase released on ER calcium loss) secretion, thapsigargin, luminescence; series mostly up to 38.4 µM
How it was run: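 GLuc-SERCaMP-expressing SH-SY5Y cells, pretreated 16 h with compound, are challenged with thapsigargin to empty ER calcium stores; after 4 h, coelenterazine is added directly to the medium and luminescence is imaged.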

[16] = target: 3',5'-cyclic-AMP phosphodiesterase 4B (Homo sapiens) (UniProt Q07343); experiment: qHTS Assay for Inhibitors of PDE-IV (AID 607; active = well fitted activation curve with a large enough effect in the main read-out, with a control signal flat, not every such curve was filed as active; note: % of control where 0% means no effect); details: HEK293 ACTOne CNG channel cells, membrane potential fluorescence; series mostly up to 22.9 µM
Sequence of 3',5'-cyclic-AMP phosphodiesterase 4B (Homo sapiens) (Q07343 whole entry, looked up): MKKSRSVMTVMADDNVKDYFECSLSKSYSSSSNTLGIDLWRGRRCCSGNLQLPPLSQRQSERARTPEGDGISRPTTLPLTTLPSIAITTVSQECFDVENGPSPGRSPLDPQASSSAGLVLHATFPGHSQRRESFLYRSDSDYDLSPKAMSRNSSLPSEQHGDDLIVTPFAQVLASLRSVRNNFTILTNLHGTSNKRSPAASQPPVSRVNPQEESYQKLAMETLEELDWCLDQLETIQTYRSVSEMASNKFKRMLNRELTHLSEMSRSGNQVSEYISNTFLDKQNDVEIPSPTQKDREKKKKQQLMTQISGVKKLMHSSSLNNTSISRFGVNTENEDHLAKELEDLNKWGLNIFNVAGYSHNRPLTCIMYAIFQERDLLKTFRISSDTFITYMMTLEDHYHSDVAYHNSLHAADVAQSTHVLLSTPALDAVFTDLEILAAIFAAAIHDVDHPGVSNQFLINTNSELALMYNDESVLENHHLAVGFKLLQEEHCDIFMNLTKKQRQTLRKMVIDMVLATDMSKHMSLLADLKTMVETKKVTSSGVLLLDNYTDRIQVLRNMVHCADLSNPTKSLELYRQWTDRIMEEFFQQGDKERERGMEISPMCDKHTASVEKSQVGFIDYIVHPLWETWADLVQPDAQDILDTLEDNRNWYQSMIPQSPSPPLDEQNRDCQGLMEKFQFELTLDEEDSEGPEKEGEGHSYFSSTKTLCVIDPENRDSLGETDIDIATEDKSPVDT
How it was run: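 ACTOne HEK293 cells carry a modified cAMP-gated CNG channel and express endogenous PDE4; plated 1000 cells/well, compounds up to 22.9 uM final. Membrane-potential dye fluorescence (ex 535/em 590) was read; parental cells received 10 uM forskolin + 100 uM RO 20-1724.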

[17] = target: Cytochrome P450 3A4 (Homo sapiens) (UniProt P08684); experiment: qHTS Assay for Activators of Cytochrome P450 3A4 (AID 885; active = well fitted curve in the direction sought with a large enough effect; an effect the other way counts as inactive or inconclusive; note: nearly all actives have a fitted effect of over 65% in size); details: recombinant CYP3A4, Luciferin-PPXE luminescence, 60 min; series mostly up to 57.1 µM
Sequence of Cytochrome P450 3A4 (Homo sapiens) (P08684 whole entry, looked up): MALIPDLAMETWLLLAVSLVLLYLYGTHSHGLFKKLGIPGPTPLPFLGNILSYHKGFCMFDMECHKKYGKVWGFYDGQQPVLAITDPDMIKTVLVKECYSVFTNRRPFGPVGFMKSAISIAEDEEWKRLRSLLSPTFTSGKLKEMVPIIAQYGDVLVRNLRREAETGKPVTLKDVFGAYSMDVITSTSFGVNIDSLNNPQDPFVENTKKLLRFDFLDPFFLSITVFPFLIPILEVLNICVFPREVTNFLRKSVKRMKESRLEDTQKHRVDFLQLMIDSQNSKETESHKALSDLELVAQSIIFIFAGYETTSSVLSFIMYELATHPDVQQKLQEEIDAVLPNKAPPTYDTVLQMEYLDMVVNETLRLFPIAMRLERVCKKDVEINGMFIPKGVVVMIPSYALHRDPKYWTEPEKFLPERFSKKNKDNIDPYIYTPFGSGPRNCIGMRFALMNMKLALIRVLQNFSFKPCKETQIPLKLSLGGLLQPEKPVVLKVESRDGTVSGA
How it was run: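 20nM CYP3A4 + 25uM Luciferin-PPXE (=KM), 200mM KPO4; cpd 10 min RT; NADPH regen, 60 min RT; stop w/ detection buffer, 20 min; luminescence. Normalized to 57 uM ketoconazole.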

[18] = qHTS Assay for Identification of Small Molecule Agonists for Hypoxia Response Element Signaling Pathway (AID 914; active = well fitted activation curve with a large enough effect in the signal ratio, with a control signal flat, not every such curve was filed as active; the % refers to the signal ratio; note: % of control where 0% means no effect); details: ME-180 (cervical carcinoma) HRE-bla reporter, beta-lactamase ratio, CoCl2, 17 h; activation: stronger effect = higher value
How it was run: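 Cells were plated overnight, pin-dosed with compound in a titration series, co-stimulated with EC50 CoCl2 and incubated 17 hours at 37 degrees Celsius. CCF4 substrate was then loaded, and AC50 values came from the 460nm/530nm ratio.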

[19] = measured here: cell count channel max response
[20] = measured here: lipid channel max response

Structure (SMILES) | Potency [1] | activity change, negative = inhibition [2] | Potency [3] | activity change, negative = inhibition [4] | activity, negative = inhibition [5] | Potency [6] | Potency [7] | outcome [8] | Potency [9] | Potency [10] | outcome [11] | outcome [12] | activity change, negative = inhibition [13] | max response [13, 19] [%] | max response [13, 20] [%] | Potency [14] | Potency [15] | Potency [16] | Potency [17] | activation [18]
c1csc(CNc2ncncc2-c2ccc3c(c2)OCO3)c1 | > 11.4 µM (inactive) | -9.82% (inactive) | 0.2 µM (active) | -6.2% (inactive) | 6.16% (inactive) | > 46 µM (inactive) | > 46 µM (inactive) | inactive | 0.316 µM (active) | 0.794 µM (active) | inactive | inactive | 6.61% (inactive) | 0.346 | 8.95 | inactive | inactive | – | – | –
Cc1nc2cnc(Oc3cccc(Cl)c3)nc2n(CCC#N)c1=O | > 11.4 µM (inactive) | -16% (inactive) | 15.8 µM (active) | 1.8% (inactive) | -7.79% (inactive) | > 9.22 µM (inactive) | > 46 µM (inactive) | inactive | – | – | – | – | 3.95% (inactive) | 19.7 | 26.1 | – | inactive | inactive | inactive | –
COc1ncc2ncc(=O)n(C)c2n1 | > 11.4 µM (inactive) | -3.14% (inactive) | 12.6 µM (active) | 2.1% (inactive) | -12.1% (inactive) | > 9.22 µM (inactive) | > 46 µM (inactive) | inactive | – | – | – | – | 6.15% (inactive) | 14.9 | 24.1 | – | inactive | inactive | – | –
c1cncc(CNc2cc(-c3ccc4c(c3)OCO4)ncn2)c1 | > 11.4 µM (inactive) | -7.3% (inactive) | 0.251 µM (active) | 11.5% (inactive) | 3.19% (inactive) | > 46 µM (inactive) | > 46 µM (inactive) | inactive | – | – | inactive | inactive | 11.7% (inactive) | 14 | 18.9 | inactive | inactive | inactive | – | –
N#Cc1cccc(-c2cc(NCc3ccccc3)ncn2)c1 | > 11.4 µM (inactive) | -7.27% (inactive) | 1 µM (active) | 17.5% (inactive) | 4.28% (inactive) | > 46 µM (inactive) | > 46 µM (inactive) | inactive | – | – | – | – | 6.18% (inactive) | 26.4 | 32.1 | – | inactive | – | – | –
Cc1noc(C)c1-c1cc(N(C)C)ncn1 | > 11.4 µM (inactive) | 10% (inactive) | 3.16 µM (active) | 9.29% (inactive) | 16% (inactive) | > 46 µM (inactive) | > 46 µM (inactive) | inactive | – | – | inactive | – | 8.35% (inactive) | 3.97 | 11.9 | inactive | inactive | inactive | – | 0.655% (inactive)
